Screens deposited in PubChem BioAssay by The Scripps Research Institute Molecular Screening Center.
Most compounds without a hit are left out; they make up all but 4.1% or so of the library.
hgDAF12 agonist = hgDAF-12 agonism, primary luciferase screen. HEK293 GAL4-hgDAF12 UAS-luciferase reporter, agonist luminescence; normalized to butyrate control. activation, % at 6.8 µM. actives 1.8% (n = 370,000). AID 687014;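 active means activation above a cutoff set at the mean of all screened compounds plus 3 SD, cut at about 10% in these data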
hcDAF12 agonist = H. contortus DAF-12 activation, primary screen. AID 652067. HEK293 hcDAF-12 lit1-tk-luc reporter, luminescence; 0% DMSO, 100% Δ7-dafachronic acid. activation, % at 6.8 µM. actives 1.4% (n = 370,000);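 active means activation above the mean of all tested compounds plus 3 SD, cut at about 5.5% in these data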
ssDAF-12 act = S. stercoralis DAF-12 activation, primary screen. activation, % at 6.8 µM. actives 1% (n = 370,000). HEK293 ssDAF-12/GRIP1 lit1-tk-luc reporter, luminescence; % of 3 µM dafachronic acid response;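 active means activation above the mean over all tested compounds plus 3 SD, cut at about 0.9% in these data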
DAX1 inh-1 = inhibitors of human orphan nuclear receptor DAX1 (NR0B1) | inhibition, % at 6.75 µM | P51843 | actives 0.99% (n = 340,000) | AID 504766 | HEK293 Gal4-DAX1 luciferase reporter, luminescence;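 active means inhibition above the mean over all tested compounds plus 3 SD, cut at about 4.2% in these data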;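 further: inhibition shows as a rise in luminescence from relieved DAX1 repression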
Target sequence (P51843 207-470 limits assumed): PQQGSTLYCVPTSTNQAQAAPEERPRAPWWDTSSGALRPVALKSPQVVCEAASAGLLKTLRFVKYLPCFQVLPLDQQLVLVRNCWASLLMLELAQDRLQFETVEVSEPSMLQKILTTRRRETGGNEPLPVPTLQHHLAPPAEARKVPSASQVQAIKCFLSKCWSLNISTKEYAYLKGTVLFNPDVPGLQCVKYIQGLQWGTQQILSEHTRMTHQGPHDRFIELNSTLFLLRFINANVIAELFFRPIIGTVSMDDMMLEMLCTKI
DAX1 inh-2 = DAX1 (NR0B1) inhibition, primary screen; AID 652010; HEK293T StAR-luciferase reporter, SF-1/DAX-1 repression relief; inhibition, % at 6.8 µM; actives 1.1% (n = 370,000);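 active means inhibition above the mean over all tested compounds plus 3 SD, cut at about 3.6% in these data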;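 further: higher inhibition means more luminescence from relief of DAX-1 repression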
Each line names hits and unclear results; the compound was inactive in the other large screens.

FC(F)(F)Oc1ccc(Nc2nc3ccccc3o2)cc1	hcDAF12 agonist 5.7
Nc1ccccc1S(=O)(=O)NC1=NCCCCC1	DAX1 inh-1 4.4
COc1ccc(CC(=O)Nc2cc3oc4ccccc4c3cc2OC)cc1	hgDAF12 agonist 12.2
CC(C)[C@H](NC(=O)Cc1ccccc1)C(=O)OCc1cc(=O)n2c(n1)sc1ccccc12	ssDAF-12 act 1.1
Cc1ccc(-c2nc3ncccc3o2)cc1N	hcDAF12 agonist 5.8
C=CCN1C(=O)[C@@H](CC(=O)NCCCC)[C@]2(C(=O)OC)CCCCC=C12	none (no result: DAX1 inh-1)
Cc1ccc(Cl)cc1NC(=O)COC(=O)Cn1cnc2c1c(=O)n(C)c(=O)n2C	none
O=S(=O)(c1ccccc1)c1cnc(-c2cccnc2)nc1-c1ccc(Cl)c(Cl)c1	ssDAF-12 act 1.6
COC(=O)[C@]12CCCCC=C1N(Cc1ccc(OC)cc1)C(=O)[C@@H]2CC(=O)N1CCC(c2ccccc2)CC1	none (no result: DAX1 inh-1)
COc1ccc2nc(NC(=O)CSc3nc(C)cc(C)n3)sc2c1	none
COCCCNC(=O)CNC(=S)N(Cc1ccc(F)cc1)C1CCCCC1	ssDAF-12 act 1.2
Cc1nc(OCC(C)C)c2sc3nc4c(cc3c2n1)COC(C)(C)C4	none (no result: DAX1 inh-1)
O=C(O)c1cc(OCc2ccccc2)cc(OCc2ccccc2)c1	none
CCOc1ccc(NC(=S)c2ccc3ccccc3n2)cc1	ssDAF-12 act 1.0
Cc1cc(OCC(=O)Nc2ccccc2C)no1	none
O=c1/c(=C/c2ccccn2)sc2nc3ccccc3n12	ssDAF-12 act 1.3
C[C@H](CO)N1C[C@H](C)[C@@H](CN(C)S(=O)(=O)c2ccccc2)Oc2ccc(NC(=O)C3CCCCC3)cc2C1=O	none
O=C(O)/C=C/C(=O)NNC(=O)c1ccc(Cl)cc1Cl	none
COC(=O)CNC(=O)CCc1nnc(C2(c3ccc(Cl)cc3)CCC2)o1	DAX1 inh-1 4.4
O=C1/C(=C/c2cccnc2)CCc2c1[nH]c1ccccc21	hgDAF12 agonist 13
COC(=O)C1CN(Cc2ccc(Cl)cc2)CCS(=O)(=O)N1Cc1cn(Cc2ccc(F)cc2)nn1 (centres undefined)	none (no result: DAX1 inh-1)
COc1cc(-c2cnc3c(NC=O)cc(-c4ccc(N5CCN(C)CC5)cc4)cn23)cc(OC)c1OC	hgDAF12 agonist 11 (no result: DAX1 inh-1)
O=C(COc1ccccc1F)N/N=C1\CCCc2ccccc21	hcDAF12 agonist 5.8
CC(=O)c1c(C)[nH]c(C(=O)OCC(=O)Nc2ccc(Cl)c(S(=O)(=O)N(C)C)c2)c1C	none
c1ccc(-c2csc(-c3ccncc3)n2)cc1	none
O=C1N=C(N2CCOCC2)S/C1=C1\C(=O)N(Cc2ccccc2)c2ccccc21	DAX1 inh-1 4.4
Cc1cc(SCC(=O)c2ccccc2)n2nc(C)nc2n1	hcDAF12 agonist 6.2
O=C(CNC(=O)c1cccs1)OCc1ccc(Br)cc1	none
COc1ccc(/C=N/NC(=O)CN2CCCc3ccccc32)c(OC)c1	hcDAF12 agonist 5.8
Cc1cc(C)n2nc(S(=O)(=O)N(C)Cc3ccccc3)nc2n1	none
COc1cc(OC)c(C2=NOC(C(=O)N3CCN(C(=O)c4ccco4)CC3)C2)cc1Cl (centres undefined)	none
O=C(Nc1ccc2c(c1)OCCO2)C(c1ccnc2ccccc12)n1c(=O)c(-c2ccco2)nc2ccccc21 (centres undefined)	ssDAF-12 act 1.5 (no result: DAX1 inh-1)
COc1cc2c(cc1NC(=O)C(C)OC(=O)c1ccc(S(=O)(=O)Nc3ccccc3Cl)cc1)oc1ccccc12 (centres undefined)	hcDAF12 agonist 5.8
COc1ccc(-c2nnc3ccc(SCC(=O)Nc4nc5ccccc5s4)nn23)cc1OC	hgDAF12 agonist 11.1
CC(C)(C)Cc1c(-c2ccc(Br)cc2)nc2ccc(Br)cn12	none
O=C(CSc1nc2ccccc2c(=O)n1-c1ccc(Cl)cc1)N/N=C/C=C/c1ccccc1[N+](=O)[O-]	hcDAF12 agonist 5.8
Cc1ccc(Nc2nc(-c3sc(N)nc3C)cs2)cc1	hcDAF12 agonist 5.8
Cc1ccc(-n2nnnc2SCC(=O)NCC2(N3CCCCC3)CCCCC2)c(C)c1	DAX1 inh-2 3.6
Cn1c2c(c(=O)n(C)c1=O)C(c1ccccc1Cl)CC(=O)N2 (centres undefined)	hcDAF12 agonist 5.8
Cc1cccc(NC(=O)c2ccc(N3CCCCC3)c([N+](=O)[O-])c2)n1	none
O=c1c2ccccc2nc2sc3ccccc3n12	none
COc1ccccc1C1N=C(c2ccccc2C)NO1 (centres undefined)	hgDAF12 agonist 10
Cc1ccc2nc(-c3ccccc3O)c(Nc3ccc4c(c3)OCCO4)n2c1	none
O=C(O)/C=C/C(=O)Nc1ccc2c(c1)C(=O)c1ccccc1C2=O	hgDAF12 agonist 12.6
COc1ccc(C(=O)OCCN(C)C2CN(Cc3cn(Cc4ccccc4Cl)nn3)S(=O)(=O)C2)cc1OC (centres undefined)	none (no result: DAX1 inh-1)
COc1ccc(NC(=O)Nc2cccc(C)n2)c(OC)c1	none
COc1ccc(/C=C2\SC(=O)N(CC(=O)NN3CCN(C)CC3)C2=O)cc1OC	DAX1 inh-1 4.7
O=Cc1ccc(OCc2ccc3c(c2)OCO3)cc1	hgDAF12 agonist 11
Nc1[nH]c(C(=O)c2ccccc2)c(-c2cccc3ccccc23)c1C(=O)c1cccs1	none (no result: DAX1 inh-1)
CC(C)Oc1cccc(C(=O)Nc2nnc([C@@H]3C[C@H](O)[C@@H](CO)O3)s2)c1	ssDAF-12 act 1.0 (no result: DAX1 inh-1)
COc1ccc(Cc2c(-c3ccc(C)cc3)nc3c4ccccc4ccn23)c(C)c1	none (no result: DAX1 inh-1)
c1ccc2c(c1)oc1c(NCCCn3ccnc3)ncnc12	none
O=c1[nH]c(S)c(/C=C2\C=Nc3ccccc32)s1	ssDAF-12 act 1.2 (no result: DAX1 inh-1)
c1ccc2ncc(-n3cnnn3)cc2c1	none
Cc1ccc(-n2nc3c(c2NC(=O)c2ccccc2)CS(=O)(=O)C3)cc1C	none
Cc1c(C(=O)Nc2ccccc2F)sc2nc3n(c(=O)c12)CCC3	hgDAF12 agonist 11.4
CCc1cccc2c1NC(=O)C21OCCO1	ssDAF-12 act 1.2
Cc1cccc(NC(=O)c2n[nH]c([N+](=O)[O-])c2Br)c1C	hgDAF12 agonist 11, DAX1 inh-2 3.6
Cn1c(SCc2ccccc2)nnc1-c1ccco1	hgDAF12 agonist 13
C[C@@H]1COc2cccc(NCCCN3CCOCC3)c2S(=O)(=O)N1	none (no result: DAX1 inh-1)
COC(=O)[C@]12C[C@H](CC(=O)NCCc3ccccc3OC)C(=O)N(Cc3ccc4c(c3)OCO4)C1=C[C@H](C(C)C)O[C@@H]2C1CC1	none (no result: DAX1 inh-1)
O=C(NC1=NCCS1)c1ccccc1Cl	none
COc1ccccc1NS(=O)(=O)c1cccc(C(=O)OCc2nc3ccccc3s2)c1	hcDAF12 agonist 5.6, ssDAF-12 act 2.7
CCN(CC)C(=O)CC[C@@H]1CC[C@]2(CCCN(Cc3ccc(Br)cc3)C2)O1	none (no result: DAX1 inh-1)
O=C(Nc1ccc2c(c1)Cc1ccccc1-2)c1ccccc1F	hgDAF12 agonist 11
C/C(=N/NC(=O)c1ccoc1C)C12CC3CC(CC(C3)C1)C2	hgDAF12 agonist 12.5
